# Screening results deposited in PubChem BioAssay by National Center for Advancing Translational Sciences (NCATS).
# HP1b chromo inh: HTS for Inhibitors of HP1-beta Chromodomain Interactions with Methylated Histone Tails | AlphaScreen HP1-beta / biotin-H3K9me3 peptide binding | Potency, µM (highest dose often 114 µM), for the others: top-dose activity change, negative = inhibition, hits mostly inhibitors | Chromobox protein homolog 1 (Homo sapiens), P83916 | actives 0.56% (n = 390,000); also: nearly all actives have a fitted effect of over 70% in size
# Target sequence (P83916 whole entry, looked up): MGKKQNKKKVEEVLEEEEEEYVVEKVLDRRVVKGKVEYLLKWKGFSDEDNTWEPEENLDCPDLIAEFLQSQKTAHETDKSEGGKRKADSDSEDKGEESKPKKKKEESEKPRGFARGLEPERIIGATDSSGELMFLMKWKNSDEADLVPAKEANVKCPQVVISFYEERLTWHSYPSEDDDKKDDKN
#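 HP1-beta protein (50 nM final) preincubated 30 min at room temperature with biotinylated H3(1-18)K9me3 peptide (50 nM) in PBS pH 7.4, 0.01% Tween-20, then compound added for 30 min. AlphaScreen streptavidin donor/nickel chelate acceptor beads (10 ug/mL final), 30 min dark, luminescence read.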
# JMJD2A Tudor: qHTS Assay for Inhibitors of JMJD2A-Tudor Domain; Lysine-specific demethylase 4A (Homo sapiens), O75164; AlphaScreen JMJD2A-Tudor / H3K4me3 peptide binding; Potency, µM (titrated, usually from 114 µM), without a hit: at the highest dose activity change, negative = inhibition, actives largely listed as inhibitors; actives 4.4% (n = 390,000); AID 504339, 2011; also: % is scaled to controls: 0 for no effect and ±100 for the full control effect; nearly all actives have a fitted effect of over 50% in size
# G9a inh: qHTS Assay for Inhibitors of Histone Lysine Methyltransferase G9a. Histone-lysine N-methyltransferase EHMT2 (Homo sapiens), Q96KQ7. G9a H3K9 monomethylation, AlphaScreen, 2 h. Potency, µM (highest dose often 102 µM), for inactives: at the top dose activity, negative = inhibition, hits mostly inhibitors. actives 8.8% (n = 350,000). AID 504332, 2011; also: % is scaled to controls: 0 for no effect and ±100 for the full control effect; nearly all actives have a fitted effect of over 75% in size
# Target sequence (Q96KQ7 913-1193 limits assumed): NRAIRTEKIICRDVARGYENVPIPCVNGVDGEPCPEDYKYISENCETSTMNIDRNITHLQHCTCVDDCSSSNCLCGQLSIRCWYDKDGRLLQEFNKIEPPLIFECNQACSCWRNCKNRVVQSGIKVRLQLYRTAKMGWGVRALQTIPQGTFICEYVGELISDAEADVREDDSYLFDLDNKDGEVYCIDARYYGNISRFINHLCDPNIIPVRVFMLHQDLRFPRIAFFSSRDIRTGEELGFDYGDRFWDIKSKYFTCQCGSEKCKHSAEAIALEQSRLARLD
#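 G9a (20 nM) preincubated 15 min RT with compounds, then 500 nM biotinylated H3K9 peptide and 20 uM SAM added; 2 h RT reaction. Monomethyl-H3K9 product detected by AlphaScreen with anti-H3K9me1 antibody, streptavidin donor and anti-rabbit IgG acceptor beads.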
# 12-LOX inh: Primary qHTS assay for inhibitors of human arachidonate 12S-lipoxygenase (ALOX12): Round 2; Potency, µM (top dose mostly 108 µM), inactives show at the highest dose activity change, negative = inhibition, actives largely listed as inhibitors; purified 12hLO, xylenol orange hydroperoxide absorbance; actives 1.1% (n = 580,000); Polyunsaturated fatty acid lipoxygenase ALOX12 (Homo sapiens), P18054; also: % is scaled to controls: 0 for no effect and ±100 for the full control effect
#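 Purified human 12hLO (150 nM final) in 25 mM Hepes, 0.01% Triton X-100, pH 7.0 was preincubated 15 min at room temperature with compound. Then 40 uM arachidonic acid was added, 30 min. Hydroperoxide was read by Fe-XO absorbance ratio 573/405 nm.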
# Sfp PPTase inh: qHTS Assay for Inhibitors of Bacillus subtilis Sfp phosphopantetheinyl transferase (PPTase); Biochemical Sfp PPTase activity, qHTS; AID 1490, 2009; actives 3.5% (n = 310,000); Potency, µM, inactives show largest response in the series, negative = inhibition, actives largely listed as inhibitors; 4'-phosphopantetheinyl transferase ffp (Bacillus subtilis), Q9F4F7;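 also: the enzyme is Sfp with the accession as filed and its product quenches rhodamine fluorescence; 0% = enzyme reaction without inhibitor and -100% = no enzyme wells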
#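 Compounds were incubated with enzyme (final 15 nM) for 15 min at room temperature before substrate addition started the reaction. Fluorescence at 525 nm excitation, 598 nm emission was recorded immediately and after 30 minutes.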
# BAZ2B block: qHTS Assay for Inhibitors of BAZ2B. Bromodomain adjacent to zinc finger domain protein 2B (Homo sapiens), Q9UIF8. AlphaScreen BAZ2B-H3K14Ac peptide displacement. Potency, µM (doses to about 114 µM), for the others: at the highest dose activity change, negative = inhibition, actives largely listed as inhibitors. actives 4.4% (n = 360,000); also: % is scaled to controls: 0 for no effect and ±100 for the full control effect; nearly all actives have a fitted effect of over 60% in size
#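 AlphaScreen luminescence quantifies BAZ2B engagement of H3K14Ac peptide; the protein and biotinylated peptide are both at 50 nM final, buffer PBS pH 7.4 with 0.01% Tween-20, all steps at room temperature.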
# Starred values were filed as active, the others as inactive; ? = inconclusive; · = no result shown; [ ] = another dose, or the depositor's remark. An excerpt weighted towards active compounds, which were near 8.7% of everything screened. Calls follow the shape of the dose curve; as a rule, active = well fitted curve in the direction sought with a large enough effect; inconclusive = small, poorly fitted or top-dose-only effect, or another doubt; inactive = no such curve, though single readings can be large; an effect the other way counts as inactive or inconclusive. Potency is read from the fitted curve at half-maximal effect.
SMILES,HP1b chromo inh,JMJD2A Tudor,G9a inh,12-LOX inh,Sfp PPTase inh,BAZ2B block
COc1ccc(CNC(=O)C(=O)NCc2cccnc2)cc1,20%,-14%,·,-5%,4%,-5%
Cc1oc(-c2cccs2)nc1CC(=O)N1CCC1,·,·,·,-9%,·,·
Cc1cccc(-n2c(SCC(=O)N3CC(=O)Nc4ccccc43)nc3ccccc3c2=O)c1C,18%,-24%,45µM*,?,-17%,1%
COC(=O)C1=C(C)NC(=O)/C1=C\c1cc(C)n(-c2c(C)cccc2C)c1C,?,32µM*,10µM*,?,-26%,32µM*
Cn1cccc1/C=N/NC(=O)c1cc2ccccc2cc1O,?,?,-8%,?,8%,28µM*
COc1ccc(OC)c(NC(=O)c2c(NCc3cccs3)sc3c2CCCC3)c1,-15%,40µM*,?,?,·,35µM*
CCNc1nc(NCC)n2c(SCC(=O)Nc3ccc(C)c(C)c3)nnc2n1,3%,-9%,3.5µM*,12%,·,50µM*
Cc1cc(NC(=O)CSc2ccc3nnc(-c4ccc(Cl)cc4)n3n2)no1,23%,-4%,22µM*,?,2%,-4%
CC1=C(C(=O)Nc2ccccc2)C(c2ccccn2)n2ncnc2N1 (centres undefined),26%,-3%,8%[59 µM],0%,9%,-10%
COC(=O)C1=C(C)N(c2cc(C)cc(C)c2)/C(=C/c2ccc(O)cc2)C1=O,-11%,-29%,?,?,45µM*,-23%
Cc1ccc(C(=O)COC(=O)CCc2c[nH]c3ccccc23)c(C)c1,·,·,·,0%,·,·
CC1CCC(=NO)CC1 (centres undefined),·,·,·,-23%,·,·
CN(C)NC(=S)Nc1ccc(Cl)cc1,2%,-6%,6%[59 µM],-4%[57.4 µM],16%,-23%
Cc1cc(Cl)ccc1OCC(=O)OCC(=O)Nc1ccccc1Br,·,·,·,-2%,·,·
O=C(NC(=S)Nc1cccc(O)c1)c1ccco1,14%,-17%,50µM*,?,?,-20%
Cc1ccc(S(=O)(=O)n2ccc3c(OCCOCCSCC(NC(=O)OC(C)(C)C)C(=O)O)cccc32)cc1 (centres undefined),-8%,-33%,-9%[12.7 µM],-10%,3%,50µM*
N#Cc1ccc(NC(=O)COc2ccc3cc(Br)ccc3c2)cc1,·,·,·,-18%,·,·
O=C(NCc1n[nH]c(=S)n1-c1ccccc1)c1ccco1,27%,16µM*,8.9µM*,?,?,8%
C=CCSC1=C(C#N)C(c2ccccc2OCC)CC(=O)N1 (centres undefined),-7%,-19%,?,-26%,71µM*,1%
Cc1ccc2oc([C@H]3CCN(Cc4c[nH]c5ccccc45)C3)nc2c1,·,·,·,-17%[176 µM],·,·
N#C/C(=C\N1CCN(Cc2ccc3c(c2)OCO3)CC1)c1nc2ccccc2s1,-9%,?,40µM*,-9%,-5%,-5%
C=CCn1cccc(C(=O)Nc2ccc(Cl)cc2)c1=O,46%,14%,10%,4%,6%,9%
CC(=O)c1cccc(Nc2nc(-c3ccccc3)nc3ccccc23)c1,2%,-22%,50µM*,?,-25%,-1%
COc1ccc(S(=O)(=O)NC[C@@H]2C=C(C)[C@H](CC(=O)N(C)Cc3cccnc3)C[C@H]2C(C)C)cc1,·,·,·,6%,·,·
